An excerpt weighted towards active compounds, which were near 3.1% of everything screened.
HIF-2a block = HIF-2a reporter inhibitors, primary screen, luminescence, 786-0 RCC cells. 360,000 compounds, 0.72% hits. 786-0 RCC cells HIF-2a reporter, luciferase luminescence, overnight. inhibition, % at 18.8 µM;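 active = inhibition of the luminescence signal of 40% or more relative to plate controls, in a single-dose primary screen at 18.75 µM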
ABHD5-PLIN5 inh = ABHD5-PLIN5 interaction inhibitors, primary screen, cell lysate, split luciferase complementation, luminescence | Perilipin-5 (Homo sapiens) + 1-acylglycerol-3-phosphate O-acyltransferase ABHD5 (Homo … | Split G. princeps luciferase complementation, 4 h | inhibition, % at 4 µM | 360,000 compounds, 0.78% hits;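 active = inhibition above the mean inhibition across every tested compound plus 3 SD, cut at about 22% in these data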;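 also: 0% = DMSO only wells and the 100% control is not disclosed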
Peg3 promoter = Peg3 promoter-driven luciferase inhibitors, primary screen, cell-based, HeLa, luciferase luminescence. HeLa PEG-Prom luciferase reporter, overnight. inhibition, % at 20 µM. 360,000 compounds, 1.7% hits. AID 588405, 2011;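 active = inhibition of at least 50% at 20 µM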
KKLEB tox = cytotoxicity in KKLEB CF airway cells, primary screen, cytotoxicity control for CF NF-kB inhibitor project, cell-based, uHTS, fluorescence assay plates | KKLEB CF airway cells viability, ATPlite luminescence, overnight; active compounds read low; cells stimulated with P. aeruginosa culture filtrate | 360,000 compounds, 0.36% hits | AID 602141, 2011 | activity change (cytotoxicity), % at 5 µM;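 active = corrected activity change at or below -50% at 5 µM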
CF NFkB inh = inhibitors of PAF-induced NF-kB signaling, primary screen, cell-based, GFP fluorescence, uHTS | KKLEB NF-kB-GFP reporter, GFP fluorescence overnight | inhibition, % at 5 µM | 360,000 compounds, 0.86% hits | AID 588850, 2011;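 active = at least 50% inhibition at 5 µM, scaled per plate between neutral and stimulator controls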;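 also: PAF is a Pseudomonas aeruginosa culture filtrate used as stimulus; plate controls were PAF-stimulated DMSO wells for no effect and unstimulated DMSO wells for full effect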
MITF TRPM1 inh = inhibitors of MITF-dependent TRPM1 promoter reporter, primary screen, cell-based, SK-MEL-5, single point, luciferase; SK-MEL-5 TRPM1 promoter luciferase, 24 h; inhibition, % at 12.5 µM; 330,000 compounds, 0.83% hits; AID 488899, 2010;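 active = mean inhibition across replicates of 60% or more, whatever share of single replicates reaches that level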
ABHD5-PLIN5 conf = ABHD5-PLIN5 interaction inhibitors, confirmation, biochemical, luminescence; shares compounds with ABHD5-PLIN5 inh; inhibition, % at 4 µM; 2,200 compounds, 67% hits; AID 651612, 2012; in the data active = inhibition above about 23%;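 also: 0% = DMSO vehicle wells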
HNF4 split-luc = HNF4 dimerization inhibitors, counter-screen for ABHD5-PLIN5 interaction inhibitor project, biochemical, split-luciferase complementation, luminescence; shares compounds with ABHD5-PLIN5 inh; inhibition, % at 4 µM; 2,200 compounds, 77% hits; AID 651674, 2012;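 active = mean inhibition across replicate wells exceeding the computed hit threshold, cut at about 13% in these data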;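 also: light from luciferase halves that rejoin when HNF4 fusion proteins dimerize; 0% = DMSO only wells and the 100% control is not given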
Target sequence (P41235 whole entry, looked up, the tested form may be a part): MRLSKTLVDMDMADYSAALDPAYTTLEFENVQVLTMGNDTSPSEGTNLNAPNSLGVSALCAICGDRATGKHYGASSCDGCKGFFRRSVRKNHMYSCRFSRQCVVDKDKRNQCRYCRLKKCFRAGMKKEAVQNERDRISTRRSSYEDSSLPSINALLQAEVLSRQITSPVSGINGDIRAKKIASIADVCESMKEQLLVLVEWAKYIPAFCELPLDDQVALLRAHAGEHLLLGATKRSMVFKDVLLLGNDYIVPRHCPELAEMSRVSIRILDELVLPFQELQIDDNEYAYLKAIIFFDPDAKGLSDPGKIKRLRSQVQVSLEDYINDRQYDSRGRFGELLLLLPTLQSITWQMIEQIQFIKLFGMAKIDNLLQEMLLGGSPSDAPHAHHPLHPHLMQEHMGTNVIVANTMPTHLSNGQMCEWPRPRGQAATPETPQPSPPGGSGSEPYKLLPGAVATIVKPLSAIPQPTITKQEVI
Starred values were filed as active, the others as inactive; . = no result shown.

SMILES	HIF-2a block	ABHD5-PLIN5 inh	Peg3 promoter	KKLEB tox	CF NFkB inh	MITF TRPM1 inh	ABHD5-PLIN5 conf	HNF4 split-luc
CC(C)(C)NC(=O)C(c1ccc(-c2ccccc2)cc1)n1c(=O)c(-c2ccco2)nc2ccccc21 (stereo not given)	-95	73*	.	.	.	.	94*	28*
O=C(N1CCCCC1)C1(S(=O)(=O)c2ccccc2)CC=CC1	-72	33*	-45	11	-2	-34	2	0
O=C(O)C(Cc1ccccc1)N1C(=O)C=CC1=O (stereo not given)	0	75*	12	22	-11	.	67*	107*
COc1cccc(SCc2noc(C(=O)NCCC(C)C)c2C(=O)NCCC(C)C)c1	8	-3	16	-5	19	5	.	.
COC(=O)/C(C#N)=C/c1cc(C)sc1C	7	-8	-6	6	9	4	.	.
COc1cc(OC)cc(C(=O)Nc2ccc(Nc3ccccc3)cc2)c1	-190	-2	-103	12	-14	-29	.	.
COc1ccc([C@H]2C[C@@H](n3cc(C4CC4)nn3)[C@H](O)CN2CC2CCCCC2)cc1	-6	-9	38	-3	-8	.	.	.
O=C1Nc2ccccc2/C1=C/c1ccccc1F	-64	27*	-37	14	-15	-4	44*	41*
CC(C)CN(C(=O)COC(=O)CN1C(=O)c2ccccc2C1=O)c1c(N)n(Cc2ccccc2)c(=O)[nH]c1=O	5	0	13	18	-18	-4	.	.
COc1ccc(N2C(=O)C(CN3CCN(C)CC3)C2c2ccccc2)cc1 (stereo not given)	2	1	-1	-2	-1	9	.	.
CC[C@@H](C)[C@@H]1CN([C@@H](CN2CCC[C@H]2CN2C(N)=NC[C@@H]2Cc2ccccc2)C(C)C)C(=N)N1CCCC1CCCC1	10	28*	-7	-1	-18	-8	10	5
Cc1ccc(S(=O)(=O)N2C[C@H]3n4c(=O)ccc(=O)n4C[C@H](OC(=O)NCc4ccccc4F)[C@@]3(O)C2)cc1	20	25*	11	-8	44	.	49*	42*
CC(=O)C1=CCC(c2ccc(F)cc2)N(S(=O)(=O)c2ccc(C)cc2)C1 (stereo not given)	-4	2	7	-2	-5	.	.	.
COc1cc(CNC2CCCC2)cc(Cl)c1OCc1ccccc1F	-18	4	14	-12	-2	-14	.	.
COc1cccc(NC(=O)COc2coc(CN3CCN(c4ccccc4)CC3)cc2=O)c1	2	25*	22	-4	11	-2	7	1
CCOc1cc(/C=C2\CN(C)C/C(=C\c3ccc(O)c(OCC)c3)C2=O)ccc1O	92*	78*	103*	-9	63*	102*	97*	88*
Nc1ccccc1SC(CC(=O)c1ccccc1)c1ccccc1 (stereo not given)	-103	68*	-91	9	-22	.	0	79*
CC1(OC(=O)C2CCCC2)C(=O)C=C2C=C3CCCCN3C=C2C1=O (stereo not given)	2	-1	-10	13	-11	-1	.	.
Cc1ccc(C)c(OCCC(=O)OCC(=O)Nc2cc(S(=O)(=O)N3CCOCC3)ccc2C)c1	12	-3	18	8	14	-3	.	.
CNC(=O)c1ccc(-c2cc3onc(-c4ccccc4)c3c(=O)n2C)cc1	-252	-19	-262	-2	-10	-92	.	.
COc1ccc2[nH]c(=O)c(C(c3nnnn3C(C)(C)C)N(Cc3ccco3)CC3CCCO3)cc2c1 (stereo not given)	3	24*	7	0	6	-6	28*	72*
CCOc1ccc(OCCC(=O)N2CCc3cc(OC)c(OC)cc3C2)cc1	16	5	17	4	3	-1	.	.
O=C(NCc1ccccc1)C(c1cccc2ccccc12)n1c(=O)c(-c2ccco2)nc2ccccc21 (stereo not given)	5	58*	.	.	.	.	97*	34*

Bioassay records (PubChem)
